# From PubChem BioAssay
# Cruzain inh noDet: cruzain (T. cruzi) inhibition without detergent | Potency, µM, without a hit: max response, negative = inhibition, usual class: inhibitors | 2.3% of 200,000 active | purified cruzain, Z-FR-AMC fluorescence, no detergent | P25779;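 note: plate controls were enzyme without inhibitor for no effect and buffer without enzyme for full effect; nearly all actives have a fitted effect of over 40% in size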
# Target sequence (P25779 123-467 limits assumed): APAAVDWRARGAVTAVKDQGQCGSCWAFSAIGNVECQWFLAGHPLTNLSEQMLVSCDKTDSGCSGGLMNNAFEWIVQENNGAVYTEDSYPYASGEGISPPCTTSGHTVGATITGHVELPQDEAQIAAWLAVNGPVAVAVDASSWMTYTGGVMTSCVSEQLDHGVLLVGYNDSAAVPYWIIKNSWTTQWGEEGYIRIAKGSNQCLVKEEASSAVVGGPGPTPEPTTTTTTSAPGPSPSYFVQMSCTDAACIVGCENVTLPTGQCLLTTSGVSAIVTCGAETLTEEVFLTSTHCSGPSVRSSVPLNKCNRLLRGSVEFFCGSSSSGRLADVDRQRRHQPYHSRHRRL
#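 Purified cruzain at 1.5 nM, pre-incubated 15 min with compound at room temperature in 100 mM sodium acetate pH 5.5, 5 mM DTT, 0.00005% Triton X-100. Reaction started with 2 uM Z-FR-AMC; AMC fluorescence increase over 60 s gives rate.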
# Cruzain inh Det: blocks cruzain activity in presence of Triton detergent. 0.43% of 200,000 active. P25779. purified cruzain, Z-FR-AMC fluorescence, 0.01% Triton. Potency, µM, inactives show max response, negative = inhibition, most hits filed as inhibitors;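 note: plate controls were neutral wells for no effect and buffer without enzyme for full effect; nearly all actives have a fitted effect of over 40% in size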
#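 Z-FR-AMC hydrolysis (2 uM substrate) by cruzain (1.5 nM) monitored kinetically at ex 360/em 450 nm after 15 min room-temperature compound exposure; 0.01% Triton X-100, pH 5.5, 5 mM DTT.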
# An asterisk follows results filed as active; ? = inconclusive. Rows were chosen to be rich in hits. Some 2.5% of all compounds tested hit in one or more screens of this group. Calls come from the whole dose curve; as a rule, active = well fitted curve in the direction sought with a large enough effect; inconclusive = small, poorly fitted or top-dose-only effect, or another doubt; inactive = no such curve, though single readings can be large; an effect the other way counts as inactive or inconclusive. Potency is the fitted concentration of half-maximal effect.
SMILES,Cruzain inh noDet,Cruzain inh Det
Cc1ccc(C(c2nnnn2C2CCCC2)N2CCc3ccccc32)cc1 (configuration not stated),32µM*,-6%
CCCCNC(=O)c1nn(C)c2c1CSc1ccccc1-2,-1%,-3%
CCc1ccc(-n2nc3ccc(NC(=O)c4ccc5c(c4)OCO5)cc3n2)cc1,10µM*,-1%
N#Cc1ccccc1NC(=O)Cn1cnc2onc(-c3cccc(F)c3)c2c1=O,5%,4%
CC1=NN(C(N)=S)C(=O)C1N=Nc1c(C)cc(C)cc1C (configuration not stated),13µM*,-27%
COc1ccc(Nc2nnc(SCC(=O)Nc3cc(C)on3)s2)cc1,-25%,-5%
Cc1ccc2c(CC(=O)Nc3ccc(S(=O)(=O)N4CCCCC4)cc3)coc2c1,25µM*,-7%
O=C(/C=C/c1ccc(Br)cc1)c1ccc(NC(=O)c2ccco2)cc1,-12%,-6%
CCc1ccc(S(=O)(=O)c2c(C(=O)c3ccc(C)c(C)c3)cnc3ccccc23)cc1,13µM*,-3%
COc1ccc(CNC(=O)Cn2c(=O)nc(-c3ccccc3)c3ccccc32)cc1OC,-4%,0%
Cc1cccc(C2=N[C@@H](Cc3ccccc3)CO2)c1,-24%,-1%
CCC(C)NC(=O)C1CCN(S(=O)(=O)c2ccc3c(c2)CCCN3C(C)=O)CC1 (configuration not stated),2%,1%
CCCCc1ccc(NC(=O)COc2ccc(C(=O)Nc3ccccc3C)cc2)cc1,32µM*,6%
COc1cccc(Nc2sc(C(=O)c3ccc(Cl)cc3)c(N)c2C(=O)NCc2ccc(C)cc2)c1,?,0%
COc1ccc(NC(=O)C(c2ccccc2)N(C)C(=O)/C=C\c2ccc3c(c2)OCO3)cc1 (configuration not stated),-13%,-6%
CCOC(=O)C1CCN(C(=O)Nc2ccc3c(c2)nc(C)n3C)CC1,-3%,4%
O=C(CSc1nc(=O)[nH]c2c1CCC2)NCc1ccccc1Cl,-2%,-1%
Cc1ccc(NC(=O)c2ccc(-c3ccccc3)s2)cc1,13µM*,-6%
O=c1[nH]c2ccc(NS(=O)(=O)c3ccc(F)cc3)cc2s1,-1%,-1%
CCOc1ccc(NC(=O)N2CCN3CCCCC3C2)cc1 (configuration not stated),2%,-2%
CC(C)c1c(O)ccc2c1CCC1[C@@](C)(C=O)CCC[C@@]21C (some centres not stated),-15%,-3%
COc1ccccc1OCc1nc2ccccc2n1Cc1ccccc1,-9%,-4%
O=C1NC(=O)/C(=C\c2ccccc2Oc2ccc(F)c(F)c2)S1,25µM*,-7%
Cc1nc(-c2ccc(F)cc2)sc1CCNC(=O)C(=O)Nc1ccc2c(c1)OCO2,-2%,0%
Cc1cc(NC(=O)c2cc(-c3cccc(Cl)c3)on2)n(-c2ccccc2)n1,-8%,-2%
SMILES,Cruzain inh noDet,Cruzain inh Det
COc1ccc(C(=O)Nc2cccc(-c3cc4ccccc4oc3=O)c2)cc1[N+](=O)[O-],10µM*,-9%
COc1ccc(NC(=O)CCC(=O)OC(C(=O)c2ccccc2)c2ccccc2)cc1 (configuration not stated),-8%,-12%
CCc1ccc(CNC(=O)c2cccc(-n3c(C)nc4cccnc43)c2)cc1,14%,-4%
N#C[C@H]1CN[C@H](N)N[C@@H]1N,4%,2%
CCCCCn1c(N)c(-c2nc3ccccc3o2)c2c([N+](=O)[O-])nn(CC)c(=O)c21,10µM*,-5%
COc1ccc(-c2nc3cc(NC(=O)Cc4ccc(Cl)cc4)ccc3o2)cc1OC,?,-2%
O=C(NC1CCCC1)c1ccc(CSc2nc3ccncc3n2Cc2ccccc2F)cc1,3%,-7%
COc1ccc(NC(=O)c2ccco2)cc1NC(=O)C(C)(C)Oc1ccc(Cl)cc1,?,-8%
COC(=O)c1ccccc1NC(=S)N(Cc1ccc2c(c1)OCO2)Cc1cc2cc(OC)ccc2[nH]c1=O,10µM*,-10%
COc1ccccc1NS(=O)(=O)c1cc(NC(=O)Nc2ccc(Cl)cc2Cl)ccc1N1CCCCC1,5µM*,-2%
COc1ccc(C(=O)/C=C/c2ccccc2)cc1,3%,-6%
COc1ccc(NC(=O)c2sc3cc(C(F)(F)F)cnc3c2-c2cccs2)cc1,-4%,3%
O=C(COc1ccc(Cl)cc1)Nc1cc(S(=O)(=O)N2CCCCC2)ccc1N1CCCCC1,16µM*,-2%
Cc1ccc(-n2c(=O)c3c(cnn3C)n(CC(=O)Nc3cccc(Cl)c3)c2=O)cc1,4%,-7%
Cc1cccc(Nc2nnc(SCC(=O)NC(=O)Nc3ccc4c(c3)OCCO4)s2)c1,16µM*,-2%
COc1ccc(C(=O)COC(=O)C(Cc2c[nH]c3ccccc23)NC(=O)c2ccc(C(C)(C)C)cc2)cc1 (configuration not stated),13µM*,-1%
N#CCC(=N)N1CCN(c2ccccc2)CC1,-4%,-3%
Nc1nnc(-c2ccc(F)cc2)s1,16%,-3%
CCOc1ccc(C2CC(=O)Nc3c2c(=O)nc(SCc2ccccc2C)n3C)cc1OC (configuration not stated),19%,-2%
Cc1cc(C)cc(N2Cc3ccccc3C2)c1,13µM*,1%
Cc1nc2nc(NCc3ccc(Br)cc3)[nH]n2c(=O)c1Cc1ccccc1,1%,-1%
COc1ccc(C2=NS(=O)(=O)N(C)C(C(=O)Nc3ccc(OC(F)(F)F)cc3)=C2)cc1,10µM*,-4%
O=C1CC(c2nc3ccccc3n2CCCCOc2ccccc2)CN1c1ccccc1Cl (configuration not stated),?,-14%
N/N=c1\sc2ccccc2n1-c1ccccc1,16µM*,-3%
N#CC1=C2SCN(Cc3ccco3)CN2C(=O)CC1c1c(F)cccc1Cl (configuration not stated),20µM*,?
SMILES,Cruzain inh noDet,Cruzain inh Det
CCCN1C(=O)C(Cc2nc3ccccc3c(=O)n2CC)c2cc(Br)ccc21 (configuration not stated),?,-4%
COc1cc(NC(=O)c2cc3c(=O)oc4ccc(C)cc4c3s2)cc(OC)c1OC,8%,2%
CCOC(=O)c1cc(-c2ccccc2)sc1NC(=O)C(C)N1C(=O)NC(C)(c2ccc(Cl)cc2)C1=O (configuration not stated),4µM*,0%
CC(C)(C)OC(=O)NCCCC1=CC2=CC(=O)C(C)(OC(=O)c3cccs3)C(=O)C2=CO1 (configuration not stated),-15%,0%
COc1ccc(Cn2c(C(=O)O)c(CNC3CCCCC3)c3ccc(C)cc32)cc1,7%,-4%
Cc1nn(-c2ccc([N+](=O)[O-])cc2)c2c1C(c1cccc(Br)c1)N1C(=N2)C(=O)Nc2ccccc21 (configuration not stated),4µM*,-3%
COc1cc(-c2nc3sccn3c2Nc2cccc(C)c2)ccc1O,-14%,-14%
CCC(=O)N1CCc2cc(S(=O)(=O)NCCC(=O)Nc3cc(C)ccc3OC)ccc21,-6%,0%
Cc1ccc(-n2ncc3c(NCCC4=CCCCC4)ncnc32)cc1,-17%,1%
CCC(=O)Oc1oc(-c2ccccc2)nc1C=Nc1ccccc1OC,-15%,-18%
CCOC(=O)c1c(C)[nH]c(C(=O)COC(=O)CCSc2ccccc2)c1C,-16%,25µM*
COc1ccc(-n2c(=O)c(CCc3ccccc3)nc3cnc(N4CCNCC4)nc32)cc1,-11%,-7%
